In all, about 33,000 sequences were measured (“e-score”: median about -0.053, highest 2% from about 0.38 on). The list comes from a sample in which the highest values are over-represented; it also holds similar and randomly drawn sequences.

In this assay the target is T1, SIX1 homeodomain (reference allele) (human, UniProt Q15475 108-198).
T1 sequence: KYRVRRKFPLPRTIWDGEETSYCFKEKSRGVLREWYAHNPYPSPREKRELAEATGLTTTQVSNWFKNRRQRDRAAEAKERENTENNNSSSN
The assay is described as follows: universal protein binding microarray; Universal all-10-mer PBM (8x60K, AMADID 030236), 300 nM GST-tagged protein, Alexa Fluor 488 anti-GST; buffer, salt, pH and temperature not stated (as in Berger); high values mean tight binding. Particulars: protein: ivt; tags: N-terminal GST; dsDNA, one strand shown. In short, it runs like this:
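GST-tagged homeodomains were made by in vitro transcription/translation and quantified by anti-GST western blot against a recombinant GST standard curve. They were applied in duplicate at 300 nM final concentration to universal 'all 10-mer' protein binding microarrays (8×60K format). Binding was quantified as 8-mer E-scores with the Universal PBM Analysis Suite.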
As for GTAATCTA, the binding signal was found to be 0.15 ± 0.0468 E-score.

Turning to TATGCATA, the binding signal was determined as 0.202 ± 0.0575 E-score. Next, ACTGCTAT: 0.177 ± 0.0391 E-score; GGATGACC: 0.205 ± 0.0281 E-score.

ATCCGCTG: the binding signal came out at 0.305 ± 0.0121 E-score. With ATGGCATC the figure was 0.155 ± 0.0404 E-score; with TACCCCCA, 0.243 ± 0.0116 E-score. Next, CGGTGATA: 0.4094 ± 0.00389 E-score; AGATCATG: 0.295 ± 0.0208 E-score; ACCGATCC: 0.382 ± 0.0237 E-score. Next, CGTATCGC: 0.453 ± 0.00646 E-score; GATCCTGC: 0.353 ± 0.0135 E-score. As for ATCCGGAA, the binding signal stood at 0.295 ± 0.0493 E-score. With ACACCTCA the figure was 0.24 ± 0.0368 E-score; with GCCCCTCC, 0.158 ± 0.185 E-score; with TATCAGAA, 0.354 ± 0.0409 E-score.

As for ACAGGGAT, the binding signal was 0.297 ± 0.0162 E-score. With CTGAGACC the figure was 0.261 ± 0.00696 E-score; with AATACTAT, 0.278 ± 0.0809 E-score. Turning to CCGGATTC, the binding signal amounted to 0.249 ± 0.0385 E-score. As for CCGCCATA, the binding signal came to 0.209 ± 0.0131 E-score. With AGGGATTG the figure was 0.203 ± 0.0478 E-score; with AGGATACA, 0.337 ± 0.0073 E-score; with TATGGGGA, 0.232 ± 0.0667 E-score.

For the sequence GCTATCAC, the binding signal worked out at 0.357 ± 0.0605 E-score. On to ATATGCAG, for which the binding signal amounted to 0.222 ± 0.0653 E-score.

ATACCTCC: the binding signal was 0.403 ± 0.0208 E-score. As for CATATCCG, the binding signal came to 0.426 ± 0.0135 E-score.

Take CTATACGC: the binding signal turned out to be 0.215 ± 0.0251 E-score. With ATTGTATA the figure was 0.308 ± 0.00631 E-score; with ATCACTTA, 0.273 ± 0.0813 E-score. ACGATCCC: the binding signal came to 0.337 ± 0.0613 E-score. Next, ATTATAAT: 0.151 ± 0.0936 E-score. With AGGTAGAT the figure was 0.2625 ± 0.00214 E-score; with TGATAGCA, 0.323 ± 0.0297 E-score; with AGATACGA, 0.279 ± 0.0423 E-score. Next, TGGATCCA: 0.295 ± 0.0443 E-score; CTATCCTA: 0.198 ± 0.0137 E-score; ACACCTGA: 0.281 ± 0.0355 E-score. GATATTTA: the binding signal is 0.157 ± 0.127 E-score. With GATCGCAC the figure was 0.253 ± 0.0507 E-score. Turning to ACACCCGG, the binding signal was 0.344 ± 0.043 E-score. Consider TATTATGA, for which the binding signal was 0.207 ± 0.134 E-score. Turning to AATTGTAT, the binding signal is 0.162 ± 0.0456 E-score. With AGGGCGAT the figure was 0.284 ± 0.0121 E-score; with CGGATCGC, 0.395 ± 0.05 E-score.

As to ATGTATTA, the binding signal was determined as 0.241 ± 0.0485 E-score. With CCCATATC the figure was 0.4689 ± 0.00434 E-score. With GGCGGGTA the figure was 0.228 ± 0.0067 E-score; with ATAAATAC, 0.163 ± 0.0133 E-score. Turning to TACGCATA, the binding signal came to 0.197 ± 0.0197 E-score. With CGATGACA the figure was 0.18 ± 0.00711 E-score; with ATAGTGAT, 0.32 ± 0.0209 E-score; with CCGGATTA, 0.351 ± 0.0231 E-score.

For the sequence AACGGATA, the binding signal came out at 0.421 ± 0.0091 E-score. Next, AGGGGTAT: 0.451 ± 0.0124 E-score; GATCCCGC: 0.375 ± 0.0422 E-score. Take CCTATCTC: the binding signal was 0.227 ± 0.035 E-score.

In the case of GGGATTAC, the binding signal came out at 0.167 ± 0.011 E-score. Regarding TATCGTGA, the binding signal was determined as 0.279 ± 0.00354 E-score.

Turning to GATACCCA, the binding signal was determined as 0.4758 ± 0.00303 E-score. With TCATGGGA the figure was 0.153 ± 0.0225 E-score; with GTATGATA, 0.426 ± 0.00336 E-score. Next, ATCGCGCG: 0.213 ± 0.0714 E-score. With GGTGTCGA the figure was 0.408 ± 0.0576 E-score. Consider ACAGATAG, for which the binding signal came out at 0.208 ± 0.0152 E-score. Next, AGGTGTTA: 0.203 ± 0.0687 E-score; CGATAGGC: 0.175 ± 0.0335 E-score. With AAATGAGA the figure was 0.16 ± 0.0635 E-score. Regarding TAGAGATA, the binding signal is 0.268 ± 0.0459 E-score. With AGCCGATC the figure was 0.329 ± 0.0103 E-score; with AGACGGCA, 0.197 ± 0.0126 E-score; with ATTACATC, 0.248 ± 0.072 E-score. With CATATCTA the figure was 0.322 ± 0.0223 E-score.

For the sequence CCGACACC, the binding signal was 0.438 ± 0.013 E-score.

Regarding ATACGGAC, the binding signal was 0.193 ± 0.00348 E-score. Next, GATCGTAC: 0.274 ± 0.0438 E-score. With GCATAATA the figure was 0.187 E-score.

For the sequence CACAGATA, the binding signal was 0.205 ± 0.00976 E-score. Next, ACCGGGAT: 0.313 ± 0.0258 E-score; ATCGGGTC: 0.285 ± 0.0351 E-score; GATCATGA: 0.273 ± 0.0126 E-score.

For the sequence AGATATCT, the binding signal worked out at 0.385 ± 0.082 E-score.

For CTGATCCA, the binding signal was 0.357 ± 0.0346 E-score. Next, AATATCCC: 0.378 ± 0.0135 E-score; GAACTATC: 0.23 ± 0.0598 E-score.

In the case of AGGTGTGA, the binding signal came to 0.204 ± 0.0237 E-score. With ACATATAT the figure was 0.252 ± 0.0998 E-score.

The values above are taken from publication PMC10668032, “Altered binding affinity of SIX1-Q177R correlates with enhanced WNT5A and WNT pathway effector expression in Wilms tumor”.
